Bioassay records: PubChem BioAssay, National Center for Advancing Translational Sciences (NCATS)
IL1B secr inh: blocks inflammasome-driven IL-1 beta release; THP-1 LPS/ATP IL-1B secretion, AlphaLISA, 16 h; hits give low values; activity change, % at 57.5 µM; 360,000 tested, 4.7% active; AID 743279; in the data active = activity change below about -50%; inconclusive = mostly about -30% to -49%
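Secreted IL-1B measured by AlphaLISA bead assay after 16 h compound exposure of THP-1 cells; compounds (final up to 57.5 uM) added 1 h before LPS (250 ng/mL) and ATP (1.25 mM) stimulation; lower signal means less secretion.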
HT1080 IDH1KD tx: HT-1080 IDH1 knockdown cell toxicity (counter line). HT-1080 IDH1 knockdown viability, ATP luminescence, 48 h. Potency, µM (doses to about 46.1 µM), usual class: cytotoxic. 360,000 tested, 2% active. AID 686971
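Viability of IDH1-knockdown HT-1080 fibrosarcoma cells was assessed by CellTiter-Glo after 48 h at 37 °C with titrated compound; concentration-effect curves were classified by fit quality and response size.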
TDP1 cell CPT: DT40-hTDP1 cell growth loss with CPT; Potency, µM (series often up to 46.2 µM), actives largely listed as inhibitors; AID 686979; chicken DT40 Tdp1-/-;hTDP1 cells + 20 nM CPT, ATP luminescence, 48 h; 420,000 tested, 12% active; note: nearly all actives have a fitted effect of over 55% in size
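Chicken DT40 Tdp1-/- cells stably complemented with human TDP1 were seeded at 400 cells/well in medium containing 20 nM camptothecin, exposed to pin-transferred compounds, and grown at 37 °C for at least 48 hr. Viability was read as ATP luminescence.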
DT40 TDP1 no CPT: qHTS for Inhibitors of human tyrosyl-DNA phosphodiesterase 1 (TDP1): qHTS in cells in absence of CPT. DT40 Tdp1-/- hTDP1 cells, no CPT, ATP luminescence, 48 h. Potency, µM (titrated, usually from 46.2 µM), hits mostly inhibitors. 420,000 tested, 15% active; note: nearly all actives have a fitted effect of over 55% in size
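A cellular qHTS used chicken DT40 cells lacking endogenous Tdp1 but carrying stably transfected human TDP1. Compounds were applied without camptothecin, and cell growth kinetics were judged by ATP-dependent luminescence after ≥48 hr.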
ALOX12 inh: ALOX12 (human) lipoxygenase inhibition. purified 12hLO, xylenol orange hydroperoxide absorbance. 580,000 tested, 1.1% active. Potency, µM (series often up to 108 µM), usual class: inhibitors. AID 1671190. P18054
Target sequence (P18054 whole entry, looked up): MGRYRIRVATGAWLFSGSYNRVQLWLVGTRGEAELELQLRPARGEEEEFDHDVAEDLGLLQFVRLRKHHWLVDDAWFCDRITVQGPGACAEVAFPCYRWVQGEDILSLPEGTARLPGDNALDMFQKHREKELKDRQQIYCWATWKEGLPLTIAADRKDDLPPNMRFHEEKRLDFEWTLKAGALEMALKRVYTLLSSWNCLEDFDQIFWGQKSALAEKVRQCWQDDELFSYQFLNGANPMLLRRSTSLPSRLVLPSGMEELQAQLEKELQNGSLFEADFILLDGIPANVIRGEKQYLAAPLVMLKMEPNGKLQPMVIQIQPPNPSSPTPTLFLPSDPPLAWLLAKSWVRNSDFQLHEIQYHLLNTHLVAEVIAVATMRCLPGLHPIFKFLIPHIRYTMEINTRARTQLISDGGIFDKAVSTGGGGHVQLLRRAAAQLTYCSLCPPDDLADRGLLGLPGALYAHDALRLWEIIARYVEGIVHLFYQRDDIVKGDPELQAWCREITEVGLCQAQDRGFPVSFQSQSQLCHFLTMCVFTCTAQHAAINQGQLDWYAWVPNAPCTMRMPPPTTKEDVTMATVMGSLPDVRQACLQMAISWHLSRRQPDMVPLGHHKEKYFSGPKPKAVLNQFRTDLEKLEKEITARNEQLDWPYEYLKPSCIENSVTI
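Purified human 12hLO at 150 nM in 25 mM Hepes, 0.01% Triton X-100, pH 7.0, preincubated 15 min at room temperature with compound. Reaction started with 40 uM arachidonic acid, 30 min at room temperature. Hydroperoxide measured by Fe-xylenol orange, 573/405 nm absorbance ratio.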
HT1080NT lethal: kills 2HG-producing HT-1080-NT fibrosarcoma cells | HT-1080-NT fibrosarcoma viability, CellTiter-Glo ATP luminescence, 48 h | Potency, µM (series often up to 46.1 µM), usual class: cytotoxic | 360,000 tested, 1.6% active;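 note: NT is the 2HG producing partner of a matched IDH1 knockdown line; nearly all actives have a fitted effect of over 55% in size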
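Viability of the 2HG-overproducing fibrosarcoma line after 48 hours of compound exposure at 37 degrees C was determined by luminescence with CellTiter-Glo, and concentration-effect curves were then fitted and categorized.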
Hits are given with their value; . = inactive; ? = inconclusive; / = not tested or not shown; ! = repeats disagree; [ ] = remark or other dose. This is one part of a sample in which hits are shown more often than they occur. Unless noted, calls come from the whole dose curve; as a rule, active = well fitted curve in the direction sought with a large enough effect; inconclusive = small, poorly fitted or top-dose-only effect, or another doubt; inactive = no such curve, though single readings can be large; an effect the other way counts as inactive or inconclusive.

SMILES	IL1B secr inh	HT1080 IDH1KD tx	TDP1 cell CPT	DT40 TDP1 no CPT	ALOX12 inh	HT1080NT lethal
Fc1ccc(Nc2ccnc(-c3ccc4c(c3)OCO4)n2)cc1	/	/	?	.	18µM	/
O=C(NCCN1CCOCC1)c1ccccc1N1C(=O)[C@@H]2Cc3c([nH]c4ccccc34)C(c3ccccc3)N2C1=O (some centres not stated)	.	.	?	?	.	.
O=C(CNc1cccc([N+](=O)[O-])c1)NC(=O)NC1CCCCC1	-52	.	15µM	?	.	.
COC(=O)c1cc(OC)c(OC)cc1NC(=O)c1ccco1	-62.1	.	?	?	.	.
O=C(Nc1cccc(C(=O)N2CCCCC2)c1)c1ccccc1	.	.	.	.	.	?
Cc1ccc(C2=NN(C(=O)Cn3nnc(-c4ccc(C(N)=O)cc4)n3)C(c3ccco3)C2)cc1 (configuration not stated)	/	/	/	/	28µM	/
FC(F)(F)c1ccccc1-c1nc(Nc2ccncc2)c2ccccc2n1	/	/	?	.	?	/
COc1ccc(C2C(=O)N(C3CCCCC3)CC(=O)N2CC2COc3ccccc3O2)cc1 (configuration not stated)	.	.	?	?	.	.
COC(=O)[C@H](CCSC)NC(=O)c1cc2c(cn1)[nH]c1ccccc12	-80	.	10µM	7.3µM	/	.
CCCc1nc2oc3cc(OC)ccc3c(=O)c2c(=O)n1Cc1ccco1	.	.	.	?	?	.
CCc1ccc(NC(=O)c2ccc(CNS(=O)(=O)c3ccc4c(c3)C(C)(C)C(=O)N4C)cc2)cc1	/	/	?	4.1µM	.	/
Cc1nnc(NC(=O)c2ccc(-c3ccc(Cl)cc3)o2)s1	.	.	.	.	?	.
CCNC(=O)C1(C)CCN(C(=O)c2cccc(C#N)c2)C1 (configuration not stated)	.	.	.	.	.	.
CCc1nc2c(OCc3ccc(C(F)(F)F)cc3)cccn2c1N(C)C(=O)c1ccc(OC)cc1	-81	?	10µM	13µM	.	?
N#CCSc1ccccc1C(=O)Nc1ccc2c(c1)CCC2	/	/	/	/	1.1µM	/
CCCN(CC(=O)Nc1ccccc1C)C(=O)c1ccc(-c2ccccc2)cc1	?	.	.	?	.	.
CCN(CC)S(=O)(=O)c1ccc2oc(C(=O)NC3CCCc4ccccc43)c(C)c2c1 (configuration not stated)	.	.	14.6µM	10.3µM	.	.
Cc1ccc(Nc2c(-c3ccco3)nc3ccc(C)cn23)cc1	/	/	.	.	.	/
COc1ccc2c(=O)c3c(=O)n(-c4ccccc4)c(-c4ccc(C)cc4)nc3oc2c1	.	.	.	18.4µM	.	.
CC1(C(=O)NCc2cccc(C(F)(F)F)c2)CCN1CCc1ccccc1 (configuration not stated)	.	.	?	?	.	?
S=C(NCCCc1cnc[nH]1)NCCCN(CCc1ccccc1)c1ccc(Br)cn1	/	/	10µM	8.9µM	/	/
O=C(NCc1ccco1)c1cc(-c2ccccc2)nc2ccccc12	.	.	.	?	.	.
Cc1sc2ncnc(N=Nc3c(O)[nH]c4ccccc34)c2c1C	.	.	.	23µM	.	.
COc1nc2ccccc2nc1N1CCC(C(=O)NCc2cccc(C)c2)CC1	/	/	/	/	.	/
Cc1onc(-c2ccccc2)c1C(=O)N1CCN(c2ncccc2C(F)(F)F)CC1	.	.	23µM	?	.	.
SMILES	IL1B secr inh	HT1080 IDH1KD tx	TDP1 cell CPT	DT40 TDP1 no CPT	ALOX12 inh	HT1080NT lethal
CC(=O)N1CCN(c2ccccc2NC(=O)c2cc(Br)ccc2Cl)CC1	.	.	.	?	.	.
Cn1cc(CCC(=O)N2CCC3(CC2)CC(c2ccccc2)C(=O)N3)cn1 (configuration not stated)	/	/	/	/	.	/
CCCN(CCC)c1ccc(/C=C/c2ccnc3ccccc23)cc1	/	/	7.1µM	5µM	/	/
COc1ccc2[nH]c3c(c2c1)CCN1C(=O)C(CC(=O)NCCC2=CCCCC2)C[C@H](C(=O)N2CCOCC2)[C@@]31CCC1CCCC1 (some centres not stated)	.	.	.	.	.	.
CC(c1ccc(S(C)(=O)=O)cc1)N(C)S(=O)(=O)c1ccc(Cl)c(Cl)c1 (configuration not stated)	/	/	/	/	.	/
CC(C)C[C@H]1CN(CCCC[C@@H]2CNC(=O)C(=O)N2Cc2ccccc2)C(=O)C(=O)N1CCc1ccccc1	.	.	.	?	.	.
COc1ccc(-n2nnnc2C2c3ccccc3C(=O)N2C2CCN(Cc3ccccc3)CC2)cc1 (configuration not stated)	.	.	?	16.4µM	.	.
CCOC(=O)c1c2c(n3ccccc13)C(=O)c1ccccc1C2=O	/	/	10µM	10µM	/	/
Cc1ccc(NNC(=O)c2ccno2)cc1Cl	.	3.7µM	?	10µM	?	?
Oc1ccccc1C1=NC(c2ccccc2)NC(c2ccccc2)C1 (configuration not stated)	?	.	?	18µM	.	.
CN(C(=O)c1ccc(NC(=O)C2CCCN(C(=O)OC(C)(C)C)C2)cc1)C1CCC1 (configuration not stated)	.	.	?	16.4µM	.	.
CCCCCCN1C[C@H](O)[C@@H](n2cc(-c3ccc(F)cc3)nn2)C[C@@H]1c1ccc(Cl)cc1	.	.	?	18µM	.	.
CCOc1ccc(C2=NC(c3cccs3)=Nc3ccc(CC)cc3N2)cc1OCC	/	/	?	18µM	.	/
Cc1ccc(-n2nc3c(N4CCC(C(=O)NCc5ccccc5C)CC4)nnc(C)c3c2C)cc1	-92	8.2µM	13µM	?	/	7.3µM
CCOc1ccc(NS(=O)(=O)c2ccc(NC(=O)c3cccnc3)c(OC)c2)cc1	.	.	.	.	.	.
COc1ccccc1CNC(=O)CCN=C1NS(=O)(=O)c2ccccc21	.	.	.	.	.	.[9.24 µM]
C/C(=N\NC(=O)c1cc(-c2cccnc2)nc2ccccc12)c1ccccc1O	.	9.2µM	4.61µM	3.66µM	.	.
CCCc1noc(-c2cccn3c(CNC(=O)c4cccnc4)nnc23)n1	/	/	/	/	.	/
COc1ccc2c(c1)CCc1cn[nH]c1-2	.	.	?	23µM	/	.
COc1cc(C2C(C(=O)c3ccc(C)o3)=C(O)C(=O)N2Cc2ccccc2)ccc1O (configuration not stated)	.	.	.	?	?	.
Cc1ccc(-c2csc3nc[nH]c(=S)c23)cc1C	.	21µM	7.3µM	21µM	28µM	?
CCOC(=O)c1ccccc1NC(=O)CN1C(=O)NC(c2ccc(C)cc2)C2=C1COC2=O (configuration not stated)	/	/	/	/	.	/
CC(C)c1ccc(OCCCCCN2CCOCC2)cc1	.	.	?	?	?	.
CC(C)(CNC(=O)C1CCN(c2nc3ccccc3o2)CC1)N1CCCCC1	/	/	/	/	.	/
CN1C(=O)CC(C(=O)O)C12CCN(Cc1ccccc1OC1CCCC1)CC2 (configuration not stated)	/	/	/	/	.	/
COc1ccc(OC)c(C2CCCN2C(=O)c2ccc(-n3cccn3)cc2)c1 (configuration not stated)	/	/	/	/	.	/
